Experimental data taken from PubChem BioAssay.
The source made the active and inactive calls.

Assays:
[1] = binders of probe aFSTL3 on microarray, primary screen, stem cell growth factor project, biochemical, small-molecule microarray, fluorescence 635/667 (AID 1064); settings: higher = more signal;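 further: measures binding of the biotinylated anti-FSTL3 antibody to printed compounds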
[2] = binders from COS7 lysate, DM2A8 probe, primary screen, torsin A project, cell lysate, small-molecule microarray, fluorescence 635/667 (AID 1065); settings: higher = more signal, COS7 lysate expressing mutant human TOR1A
[3] = binders of probe aFGF2 on microarray, primary screen, stem cell growth factor project, biochemical, small-molecule microarray, fluorescence 635/667 (AID 1067); settings: higher = more signal;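 further: measures binding of biotinylated aFGF2 protein to printed compounds on slides; z-score merges feature fluorescence and signal-to-noise across triplicate slides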
[4] = binders of probe aFGF10 on microarray, primary screen, stem cell growth factor project, biochemical, small-molecule microarray, fluorescence 635/667 (AID 1071); settings: higher = more signal;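 further: score merges 667 nm spot intensity and signal to noise from triplicate slides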
[5] = target: Neurogenic locus notch homolog protein 2 (Homo sapiens) (UniProt Q04721); experiment: Notch2 binders on small-molecule microarrays, primary screen, biochemical, small-molecule microarray, 635 nm fluorescence, stem cell growth factors (AID 1073); settings: Notch2 binding, higher = more signal
Chain of Neurogenic locus notch homolog protein 2 (Homo sapiens) (Q04721 whole entry, looked up, canonical isoform): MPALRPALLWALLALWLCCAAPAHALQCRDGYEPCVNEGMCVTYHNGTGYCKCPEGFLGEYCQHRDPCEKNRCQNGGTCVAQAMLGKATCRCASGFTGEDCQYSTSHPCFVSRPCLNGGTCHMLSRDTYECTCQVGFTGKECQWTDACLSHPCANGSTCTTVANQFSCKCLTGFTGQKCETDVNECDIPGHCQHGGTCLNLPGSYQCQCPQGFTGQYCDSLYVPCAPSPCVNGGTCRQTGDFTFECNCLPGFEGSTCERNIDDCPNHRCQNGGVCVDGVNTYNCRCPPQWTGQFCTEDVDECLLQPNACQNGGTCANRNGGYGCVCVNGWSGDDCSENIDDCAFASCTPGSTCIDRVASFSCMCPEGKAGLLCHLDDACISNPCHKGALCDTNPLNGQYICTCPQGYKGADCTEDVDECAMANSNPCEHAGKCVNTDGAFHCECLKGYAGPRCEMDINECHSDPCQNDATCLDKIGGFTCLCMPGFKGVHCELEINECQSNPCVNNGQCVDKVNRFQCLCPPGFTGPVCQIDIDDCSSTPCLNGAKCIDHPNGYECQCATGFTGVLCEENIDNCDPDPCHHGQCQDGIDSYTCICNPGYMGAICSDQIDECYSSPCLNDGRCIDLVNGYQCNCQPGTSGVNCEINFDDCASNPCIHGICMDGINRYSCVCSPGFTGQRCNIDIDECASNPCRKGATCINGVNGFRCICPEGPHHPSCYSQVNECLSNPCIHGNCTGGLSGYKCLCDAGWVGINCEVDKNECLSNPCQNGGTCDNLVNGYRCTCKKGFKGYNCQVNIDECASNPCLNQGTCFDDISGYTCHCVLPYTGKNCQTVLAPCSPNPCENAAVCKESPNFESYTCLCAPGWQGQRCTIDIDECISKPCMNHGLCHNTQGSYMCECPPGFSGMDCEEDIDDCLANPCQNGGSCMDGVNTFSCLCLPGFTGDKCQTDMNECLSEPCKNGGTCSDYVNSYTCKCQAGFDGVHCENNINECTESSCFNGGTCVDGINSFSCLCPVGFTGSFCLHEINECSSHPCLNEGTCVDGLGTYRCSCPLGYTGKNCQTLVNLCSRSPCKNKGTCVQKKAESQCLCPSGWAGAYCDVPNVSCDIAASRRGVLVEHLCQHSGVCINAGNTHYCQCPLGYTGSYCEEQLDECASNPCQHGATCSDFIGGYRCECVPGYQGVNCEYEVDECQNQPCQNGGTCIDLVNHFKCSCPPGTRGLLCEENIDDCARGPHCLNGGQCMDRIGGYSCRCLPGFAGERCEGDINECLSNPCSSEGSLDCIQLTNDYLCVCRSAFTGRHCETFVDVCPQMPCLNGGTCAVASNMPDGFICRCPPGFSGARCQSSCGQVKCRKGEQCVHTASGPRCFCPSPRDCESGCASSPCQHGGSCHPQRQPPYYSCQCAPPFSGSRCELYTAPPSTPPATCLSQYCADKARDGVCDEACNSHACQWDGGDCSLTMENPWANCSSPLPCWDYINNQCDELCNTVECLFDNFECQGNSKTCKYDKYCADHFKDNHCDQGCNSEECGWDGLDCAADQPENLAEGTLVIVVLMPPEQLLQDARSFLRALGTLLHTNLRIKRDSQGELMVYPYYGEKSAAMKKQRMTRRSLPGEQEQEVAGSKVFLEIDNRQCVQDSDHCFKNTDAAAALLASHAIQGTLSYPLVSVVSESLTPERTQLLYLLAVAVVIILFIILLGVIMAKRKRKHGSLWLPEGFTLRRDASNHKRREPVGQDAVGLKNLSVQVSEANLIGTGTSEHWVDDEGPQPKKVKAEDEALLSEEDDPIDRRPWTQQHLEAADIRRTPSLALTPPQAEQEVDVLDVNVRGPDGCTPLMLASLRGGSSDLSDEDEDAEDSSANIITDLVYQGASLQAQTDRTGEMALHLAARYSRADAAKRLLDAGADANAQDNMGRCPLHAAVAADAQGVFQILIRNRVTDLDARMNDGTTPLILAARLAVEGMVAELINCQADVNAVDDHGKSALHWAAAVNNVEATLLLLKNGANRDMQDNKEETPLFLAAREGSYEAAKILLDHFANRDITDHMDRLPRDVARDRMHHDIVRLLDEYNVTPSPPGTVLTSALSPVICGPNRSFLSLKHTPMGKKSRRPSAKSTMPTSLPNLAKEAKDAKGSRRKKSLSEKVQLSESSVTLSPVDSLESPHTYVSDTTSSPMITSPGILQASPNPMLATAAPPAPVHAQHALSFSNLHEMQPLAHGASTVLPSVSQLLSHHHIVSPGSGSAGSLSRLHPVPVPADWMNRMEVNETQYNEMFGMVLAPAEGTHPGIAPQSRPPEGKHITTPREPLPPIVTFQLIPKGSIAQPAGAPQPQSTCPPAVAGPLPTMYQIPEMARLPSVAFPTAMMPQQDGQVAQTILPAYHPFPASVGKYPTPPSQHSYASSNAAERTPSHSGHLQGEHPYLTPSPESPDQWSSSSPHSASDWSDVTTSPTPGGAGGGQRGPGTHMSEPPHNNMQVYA

[6] = target: Pro-neuregulin-1, membrane-bound isoform (Homo sapiens) (UniProt Q02297); experiment: NRG1 binders on small-molecule microarrays, primary screen, psychiatric disease protein project, biochemical, small-molecule microarray, fluorescence 635/667 (AID 1075); settings: NRG1 binding, 635 nm fluorescence, higher = more signal;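 further: score combines 667 nm spot fluorescence with signal to noise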
Chain of Pro-neuregulin-1, membrane-bound isoform (Homo sapiens) (Q02297 whole entry, looked up, the tested form may be a part, canonical isoform): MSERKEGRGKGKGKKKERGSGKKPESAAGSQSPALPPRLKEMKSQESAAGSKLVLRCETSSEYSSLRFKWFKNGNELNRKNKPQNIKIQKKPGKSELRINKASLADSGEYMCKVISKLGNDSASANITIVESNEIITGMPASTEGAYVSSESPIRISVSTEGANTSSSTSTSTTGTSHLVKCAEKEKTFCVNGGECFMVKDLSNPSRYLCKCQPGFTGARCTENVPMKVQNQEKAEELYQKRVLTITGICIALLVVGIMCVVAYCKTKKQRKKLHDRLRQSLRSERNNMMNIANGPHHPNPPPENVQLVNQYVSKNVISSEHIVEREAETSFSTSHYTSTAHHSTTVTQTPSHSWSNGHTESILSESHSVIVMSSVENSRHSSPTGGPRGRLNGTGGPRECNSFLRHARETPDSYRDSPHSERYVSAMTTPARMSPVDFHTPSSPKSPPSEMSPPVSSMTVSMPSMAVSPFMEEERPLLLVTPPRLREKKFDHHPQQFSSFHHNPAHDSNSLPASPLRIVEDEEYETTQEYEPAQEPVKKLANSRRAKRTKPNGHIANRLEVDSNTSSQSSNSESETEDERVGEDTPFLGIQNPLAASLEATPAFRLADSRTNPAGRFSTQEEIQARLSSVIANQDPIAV

[7] = system: Neuregulin-1 EGF-like domain; experiment: binders of neuregulin-1 EGF-like domain, primary screen, biochemical, small-molecule microarray, 635 nm fluorescence (AID 1081); settings: small-molecule microarray binding, higher = more signal;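 further: binding of the protein to compounds printed on small-molecule microarray slides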
[8] = FRG1 promoter luciferase signal modulators, primary screen, FRG1 inhibition for FSHD, cell-based, C2C12 myotubes, firefly/Renilla luciferase, luminescence (AID 1084); settings: higher = more signal, called active from +8 up or from −8 down
[9] = binders of probe aFST on microarray, primary screen, stem cell growth factor project, biochemical, small-molecule microarray, fluorescence 635/667 (AID 1086); settings: higher = more signal;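 further: score merges 667 nm fluorescence with signal-to-noise of each printed compound spot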
[10] = binders of probe aHhip on microarray, primary screen, stem cell growth factor project, biochemical, small-molecule microarray, fluorescence 635/667 (AID 1087); settings: higher = more signal;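 further: score merges spot fluorescence at 667nm with spot signal to noise ratio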

Row | SMILES | composite z-score [1] | composite z-score [2] | composite z-score [3] | composite z-score [4] | composite z-score [5] | composite z-score [6] | composite z-score [7] | z-score [8] | composite z-score [9] | composite z-score [10]
1 | C=CC[C@@H]1C=C[C@H](ON=C(C)CCN2CCc3nc(CC)c(CC)cc3C2)[C@@H](CO)O1 | 0.332 | 1.43 | -0.0593 | -0.21 | 0.0383 | -0.21 | 0.987 | 2.55 (inactive) | 0.553 | -0.123
2 | O=C1C[C@@H](O)[C@@H](O)[C@@H]2[C@@H]3C(=O)N(C4CCCCC4)C(=O)[C@@H]3CC[C@H]12 | -0.472 | 0.176 | -0.0638 | 0.593 | 0.698 | 0.0523 | 0.797 | 0.65 (inactive) | -0.22 | -0.511
3 | CC(=O)C[C@H](O)[C@@H](NC(=O)OC(C)(C)C)C(C)C | -0.475 | -0.627 | -0.129 | -0.328 | -0.453 | -0.759 | -0.996 | 0.178 (inactive) | -0.126 | -0.0668
4 | COC(=O)C1=CCC(c2cccc(Cl)c2)O1 (stereo not given) | 0.005 | -0.0992 | -0.0901 | 0.0994 | -0.104 | 1.25 | 0.584 | -0.912 (inactive) | -0.0195 | 0.0749
5 | CN1C(=O)[C@@]2(CCC(=O)OC(C)(C)C)N=C(c3ccc(OCCCO)cc3)O[C@H]2c2ccccc21 | -0.195 | 0.756 | -0.0948 | 0.124 | 0.244 | 0.859 | 1.13 | -0.105 (inactive) | 0.183 | -0.186
6 | CC(C)CON=C1C[C@@H](O)[C@@H](O)[C@@H]2[C@@H]3C(=O)N(C[C@@H]4CCCO4)C(=O)[C@@H]3CC[C@H]12 | -0.549 | 0.254 | -0.116 | 0.421 | 0.595 | -0.0414 | 0.59 | -0.267 (inactive) | -0.179 | -0.406
7 | CC(C)[C@@H](OCc1ccccc1)[C@H](C)C=NOC[C@@H](C)[C@H](OCc1ccccc1)C(C)C | -0.539 | 0.0717 | -0.164 | 0.31 | 0.303 | 0.106 | -0.44 | -0.108 (inactive) | -0.0889 | -0.131
8 | COCCNC(=O)OCC1CCCC2(CC(OC(=O)NCCc3ccc(F)cc3)CC(CCC(=O)N[C@@H](C)C(=O)OC)O2)O1 (stereo not given in full) | -0.576 | 0.37 | -0.132 | 0.632 | 1.1 | 0.511 | 0.777 | -0.0861 (inactive) | 0.347 | -0.196
9 | COc1ccc(O[C@H]2C=C[C@@H](c3ccccc3)O[C@@H]2CON=C[C@@H](C)[C@H](OCc2ccccc2)C(C)C)cc1 | -0.397 | -0.249 | -0.168 | -0.773 | -0.936 | -0.744 | -0.921 | -1.01 (inactive) | -0.623 | -0.602
10 | CC(CCN1CCc2nc(-c3ccccc3)c(-c3ccccc3)cc2C1)=NOC(C)CN1CCCCc2nc(C)c(C)cc21 (stereo not given) | -0.16 | -0.0309 | -0.0398 | 0.476 | 0.519 | 0.657 | 0.885 | 1.1 (inactive) | 0.465 | 0.115
11 | CCCCCN1CC=CC23O[C@@H]4C=CCOC(=O)[C@@H]4[C@H]2C(=O)N(C(CO)C(C)C)[C@@H]3C1=O (stereo not given in full) | 0.232 | -1.58 | -0.141 | -0.495 | -1.15 | -0.694 | 0.657 | -0.0073 (inactive) | -0.357 | -0.15
12 | O=C1[C@H]2[C@H]3[C@H](O)[C@H](O)CC(=NO[C@@H]4O[C@H](CO)[C@@H](O)[C@H](O)[C@H]4O)[C@H]3CC[C@H]2C(=O)N1Cc1ccc2c(c1)OCO2 | 0.606 | 1.53 | -0.104 | -0.103 | -0.475 | 0.266 | 0.592 | -0.0585 (inactive) | 0.319 | -0.132
13 | CCN1C(=O)[C@H]2[C@H]3[C@H](O)[C@H](O)CC(=NOCC=C(C)CCC=C(C)C)[C@H]3CC[C@H]2C1=O | -0.968 | 0.689 | -0.117 | 0.923 | 0.698 | 0.65 | 1.07 | -0.454 (inactive) | 0.617 | 0.183
14 | O=C1[C@H]2[C@H]3[C@H](O)[C@H](O)CC(=NOC[C@@H](O)COCc4ccco4)[C@H]3CC[C@H]2C(=O)N1c1cccc(Oc2ccccc2)c1 | -0.0639 | 1.55 | -0.187 | -0.0105 | -1.31 | 0.141 | 0.603 | -0.425 (inactive) | -0.266 | -0.16
15 | COCCOC(=O)N1C(=O)[C@@]2(c3cc(C#Cc4ccc(OC)cc4)ccc31)[C@H](C(=O)N1CCN(c3ncccn3)CC1)[C@H]1C(=O)O[C@H](c3ccccc3)[C@H](c3ccccc3)N1[C@@H]2c1ccc(OCCO)cc1 | 0.367 | -0.473 | -0.006 | 0.3 | 1.35 | 0.458 | 0.703 | 0.726 (inactive) | 0.383 | 0.28
16 | C/C=C\[C@@H](NCc1ccccc1Br)[C@@H](O)Cc1ccccc1 | 1.08 | -0.441 | -0.151 | -0.75 | -1.46 | -0.0182 | -0.537 | -0.445 (inactive) | -0.336 | -0.236
17 | O=C(CS)NCCCCCNC(=O)[C@@H]1C[C@@H]2C(=O)N[C@@H](Cc3ccccc3)C(=O)N2[C@@H]1c1ccc(O)cc1 | 0.154 | 0.524 | -0.0766 | 0.435 | -0.138 | 0.67 | 1.36 | 1.2 (inactive) | 0.0658 | -0.0994

Row | SMILES | composite z-score [1] | composite z-score [2] | composite z-score [3] | composite z-score [4] | composite z-score [5] | composite z-score [6] | composite z-score [7] | z-score [8] | composite z-score [9] | composite z-score [10]
18 | CCOC(=O)CCN1C(=O)[C@H]2[C@H]3[C@H](O)[C@H](O)CC(=NOCc4ccccc4)[C@@H]3CC[C@H]2C1=O | -0.572 | 0.227 | -0.201 | 0.193 | 0.93 | 0.22 | 0.588 | -0.48 (inactive) | 0.0033 | -0.0645
19 | O=C1NC(=O)C2C1C=CC(C(O)Cc1ccccc1)N2Nc1ccccn1 (stereo not given) | -0.368 | 0.0052 | -0.0154 | 0.477 | 1.14 | 1.79 | 0.934 | -0.518 (inactive) | 0.494 | -0.0618
20 | Cc1cc2c(c(=O)o1)[C@H](O)[C@H]1O[C@H]1C2=O | 0.0331 | 0.357 | -0.175 | 0.118 | 0.749 | -0.262 | 0.12 | -0.924 (inactive) | -0.0853 | -0.0994
21 | CCOC(=O)CCN1C(=O)[C@H]2[C@H]3[C@H](O)[C@H](O)CC(=O)[C@H]3CC[C@H]2C1=O | -0.554 | 0.418 | -0.128 | 0.389 | 0.709 | 0.217 | 0.518 | 0.639 (inactive) | 0.372 | -0.132
22 | Cc1cc(C)c(-c2cc([C@H](C)ON=C3[C@H]4CCn5c(=O)n(-c6ccccc6)c(=O)n5[C@H]4[C@H](O)[C@@H]4O[C@H]34)on2)c(C)c1 | -0.437 | 1.55 | 0.0168 | 0.481 | 0.471 | 0.463 | 0.0257 | -0.793 (inactive) | 0.484 | 0.0024
23 | CO[C@H]1COC(=O)[C@@H]2CCCN2C(=O)CC=C[C@@H](C)[C@H](OC)COC(=O)CC=C[C@@H]1C | -0.57 | 1.62 | -0.163 | -0.0218 | -0.256 | -0.796 | 0.659 | -1.1 (inactive) | 0.152 | 0.176
24 | O=C1[C@H]2[C@H]3[C@H](O)[C@H](O)CC(=NO[C@@H]4O[C@H](CO)[C@@H](O)[C@H](O)[C@H]4O)[C@H]3CC[C@H]2C(=O)N1C1CCCCC1 | -0.332 | 1.49 | -0.0659 | -0.0948 | 0.028 | -0.197 | 0.995 | -0.225 (inactive) | 0.276 | 0.841
25 | CCOC(=O)NN=C1C[C@@H](O)[C@@H](O)[C@@H]2[C@@H]3C(=O)N(CC)C(=O)[C@@H]3CC[C@@H]12 | -0.415 | 0.377 | -0.0355 | 0.72 | 0.797 | -0.008 | 0.672 | 0.323 (inactive) | 0.713 | -0.201
26 | COc1ccc(O[C@H]2C=C[C@@H](c3ccccc3)O[C@@H]2COC(=O)CCC(C)=NOC(C)CN2CCCCc3nc(C)c(C)cc32)cc1 (stereo not given in full) | 0.614 | -0.017 | -0.164 | -0.102 | -0.763 | -0.0663 | 0.106 | 0.766 (inactive) | -0.62 | -0.226
27 | COc1ccccc1CN1C(=O)c2ccccc2[C@@]2(Cc3ccccc3N(C(C)C)C2=O)[C@@H]1c1ccc(CO)cc1 | -0.111 | -0.336 | -0.186 | -0.689 | -0.294 | -0.0492 | -0.723 | -2.45 (inactive) | 0.351 | -0.374
28 | CCOC(=O)NN=C1C[C@@H](O)[C@@H](O)[C@@H]2[C@@H]3C(=O)N(C[C@@H]4CCCO4)C(=O)[C@@H]3CC[C@@H]12 | -0.216 | 0.0306 | -0.0786 | 0.454 | 0.453 | 0.121 | 0.69 | 0.52 (inactive) | 0.0701 | -0.0994
29 | c1ccc(C2NCCc3c2[nH]c2ccccc32)cc1 (stereo not given) | 0.136 | 0.548 | 0.0183 | 0.0913 | -0.443 | 0.464 | 0.233 | -0.151 (inactive) | -0.16 | -0.128
30 | COC(=O)[C@@H]1N=C(c2ccc(OCCCO)cc2)O[C@@H]1c1ccccc1N=[N+]=[N-] | 1.64 | 0.308 | -0.006 | -0.282 | 0.124 | 1.79 | 1.18 | 3.42 (inactive) | 0.864 | 0.189
31 | C[N+](C)(C)CCCCCCNC(=O)[C@@H]1C[C@@H]2C(=O)N3CCC[C@H]3C(=O)N2[C@@H]1c1cccc(OCCO)c1 | -0.0041 | 0.669 | -0.169 | -0.239 | -0.337 | 0.747 | 1.35 | 5.01 (inactive) | -0.128 | -0.48
32 | C#C[C@@H](CC)O[Si](C#Cc1ccc(Oc2ccccc2)cc1)(C(C)C)C(C)C | -0.321 | 0.438 | -0.201 | 0.247 | 0.824 | 0.108 | 0.0426 | 0.364 (inactive) | 0.168 | -0.0193
33 | CCN1C(=O)[C@H]2[C@H]3[C@H](O)[C@H](O)CC(=NOC(C)CN4CCCCc5nc(C)c(C)cc54)[C@@H]3CC[C@H]2C1=O (stereo not given in full) | -0.698 | 0.532 | -0.138 | 0.223 | 0.462 | -0.531 | -0.274 | 0.682 (inactive) | 0.253 | 0.119
